Results on 92 compounds are retold here after PubChem BioAssay AID1917 (Vanderbilt High Throughput Screening Facility, 2009).

SMILES strings stand for the structures. About 1,600 (53%) of roughly 3,000 compounds were called active. Roughly 10% stayed inconclusive and do not appear here. So high a share suggests a set chosen from earlier hits. These entries were drawn from the full list. Values without a mark were called inactive.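 The calls were made as follows: active = Flux at 10 µM at least 3 SD below or above vehicle control mean in one or both replicates; inconclusive = no clear call, values can overlap the other calls; inactive = the rest.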

The target of the assay is ATP-sensitive inward rectifier potassium channel 1 (Homo sapiens) (UniProt P48048). The assay is described as follows: ROMK channel modulator hit retest, confirmation, cell-based, thallium flux, duplicate, resupplied hits (AID 1917). As to conditions: fluorescence ratio, at 10 µM, hits give low values.
Chain of ATP-sensitive inward rectifier potassium channel 1 (Homo sapiens) (P48048 whole entry, looked up): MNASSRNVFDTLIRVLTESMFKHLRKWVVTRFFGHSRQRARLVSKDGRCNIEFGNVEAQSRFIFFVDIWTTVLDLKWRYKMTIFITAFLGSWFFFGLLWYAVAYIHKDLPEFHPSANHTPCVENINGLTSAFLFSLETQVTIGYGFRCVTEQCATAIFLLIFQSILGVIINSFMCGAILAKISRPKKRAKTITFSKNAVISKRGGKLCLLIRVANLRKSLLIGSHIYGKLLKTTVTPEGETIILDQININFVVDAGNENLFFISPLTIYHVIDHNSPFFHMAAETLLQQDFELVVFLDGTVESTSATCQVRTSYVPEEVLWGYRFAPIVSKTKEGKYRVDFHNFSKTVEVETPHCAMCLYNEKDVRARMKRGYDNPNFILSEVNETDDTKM
Regarding `CCOC(=O)C1=C(C)N=c2s/c(=C\C(=O)OC)c(=O)n2C1c1ccc(OC)cc1` (configuration not stated), the normalized thallium flux (F/F0 slope) is 0.0406 (active).
With `CSc1nc2nc3c(c(=O)n2[nH]1)CCC3`, the normalized thallium flux (F/F0 slope) was 0.0761.
The value for `N#Cc1c(N)n(CCOC(=O)c2ccc(Cl)cc2)c2nc3ccccc3nc12` was 0.0672 (active); that for `O=[N+]([O-])c1cc(Cl)cc(/C=N/NC(=S)Nc2cc(S(=O)(=O)N3CCOCC3)ccc2Cl)c1O` was 0.0856; that for `CC(=O)Nc1cccc(OCC(=O)/C=C2\N(C)c3ccccc3C2(C)C)c1` was 0.0622 (active).
With `COc1ccc2[nH]c(=O)c(CNc3ccc(C)c(C)c3)cc2c1`, the normalized thallium flux (F/F0 slope) is 0.0713.
For `CC(C(=O)NC1CCCC1)N(c1ccc(Oc2ccccc2)cc1)S(C)(=O)=O` (configuration not stated), the normalized thallium flux (F/F0 slope) is 0.061 (active).
The value for `C=CCOc1cccc(CNn2cn[nH]c2=S)c1` was 0.0819.
The value for `Cn1c(SCC(=O)N2CCCc3ccccc32)nc2ccccc2c1=O` was 0.0629 (active); that for `Cc1cc(C(C)(C)C)oc1C(=O)N(CC(=O)NC1CCCC1)Cc1ccc(Cl)cc1` was 0.0748.
On to `CCOc1ccc2nc(Cl)c(C3CC(c4ccccc4)=NN3C(=O)c3cccs3)cc2c1` (configuration not stated), for which the normalized thallium flux (F/F0 slope) is 0.084.
Then `CN(C)/C=C(/C(=O)c1ccc(Cl)c(Cl)c1)c1nnnn1-c1ccccc1`, with 0.0735; and `CNc1nccc(-c2ccc(Cl)cc2)c1C#N`, with 0.0744; and `Cc1ccc(CNC(=O)CC2Sc3ccccc3NC2=O)cc1` (configuration not stated), with 0.086.
For `COc1ccc(Nc2cc(C)nc(-n3nc(C)cc3C)n2)cc1`, the normalized thallium flux (F/F0 slope) is 0.0854.
In the case of `CCCCc1nc(NCCN)c(C#N)c2c1CSC(C)(C)C2`, the normalized thallium flux (F/F0 slope) was 0.0552 (active).
Consider `Cc1cc(Br)ccc1NC(=O)c1cnc(N2CCN(c3ccccn3)CC2)c2ccccc12`, for which the normalized thallium flux (F/F0 slope) was 0.0609 (active).
In the case of `O=C(Nc1cccc(C(F)(F)F)c1)c1ccc(N2CCNCC2)c([N+](=O)[O-])c1`, the normalized thallium flux (F/F0 slope) was 0.0632 (active).
The value for `N=c1n(CCc2ccccc2)c2ccccc2n1Cc1ccccc1F` was 0.0479 (active); that for `Cc1cccc(-n2c(SCC(=O)Nc3cccc(S(=O)(=O)NC4=NCCCCC4)c3)nc3ccccc3c2=O)c1C` was 0.0482 (active).
The value for `CCOC(=O)Cc1csc(NC(=O)CSc2ccc(Br)cc2)n1` was 0.0659 (active).
For `Cc1cc(/C=C2/C(=N)N3C(=NC2=O)SN=C3S(C)(=O)=O)c(C)n1-c1ccccc1`, the normalized thallium flux (F/F0 slope) was 0.0746.
Then `COc1ccc(Br)cc1C(=O)Nc1cccc(C)c1C`, with 0.0855.
Then `CCOC(=O)Cc1csc(SCC(=O)NC(C)C23CC4CC(CC(C4)C2)C3)n1` (configuration not stated), with 0.0513 (active); and `O=C(Nc1nnc(SCc2ccccc2Cl)s1)c1cccc([N+](=O)[O-])c1`, with 0.0638 (active).
With `NC(=O)c1ccccc1N(Cc1ccccc1)S(=O)(=O)c1ccccc1`, the normalized thallium flux (F/F0 slope) is 0.0757.
Then `CCCOc1ccc(C(=O)C(CCC(CNCC)C(=O)c2ccc(OCCC)cc2)CNCC)cc1` (configuration not stated), with 0.0393 (active); and `Cc1ccc(C(=O)C[n+]2cc(-c3ccccc3)n3c2CCCCC3)cc1`, with 0.0564 (active); and `CCOc1ccc2nc(N3CCCN(C(=O)Nc4ccccc4C)CC3)c(C#N)cc2c1`, with 0.0592 (active).
Consider `CC1=C(C(=O)OCc2ccccc2)C(c2ccco2)n2ncnc2N1` (configuration not stated), for which the normalized thallium flux (F/F0 slope) was 0.0737.
Then `c1ccc2c(c1)CSc1sccc1C2=C1CCNCC1`, with 0.0498 (active); and `COC(=O)C[n+]1cccc2ccccc21`, with 0.0529 (active).
Regarding `CS(=O)(=O)c1ccc(Cl)c(NC(=O)Nc2ccccc2)c1`, the normalized thallium flux (F/F0 slope) was 0.0706.
Then `COc1ccc(Cc2nc(-c3ccccn3)no2)cc1OC`, with 0.0708; and `CCN1C(=O)/C(=C2/Sc3ccccc3N2CCCS(=O)(=O)O)SC1=S`, with 0.0827.
Then `O=C(Nc1ccc(N2CCOCC2)cc1)c1ccc(-c2ccccc2[N+](=O)[O-])o1`, with 0.108 (active).
Then `COc1ccc([N+](=O)[O-])cc1N(CC(O)CN(CC(C)C)CC(C)C)S(=O)(=O)c1ccc(C)cc1` (configuration not stated), with 0.0621 (active); and `O=C(CN1C(=O)NC2(CCCCC2)C1=O)NCCC1=CCCCC1`, with 0.0839; and `O=C(Cn1nc(CNc2ccc(Cl)cc2)[n+]2c1CCCCC2)c1ccc(Cl)cc1`, with 0.0549 (active).
In the case of `O=C(Nc1ccccc1-c1ccccc1)c1cccs1`, the normalized thallium flux (F/F0 slope) is 0.0658 (active).
The value for `CSc1cccc(NC(=S)N(Cc2ccccc2)Cc2ccccn2)c1` was 0.0791; that for `CCCN(CCC)CC(O)COc1ccccc1C(=O)Nc1ccccc1` (configuration not stated) was 0.055 (active); that for `COc1ccc(N=Cc2c(O)[nH]c3ccccc23)cc1OC` was 0.0799.
The value for `Nc1ccccc1SC(C[N+](=O)[O-])c1ccccc1` (configuration not stated) was 0.0367 (active); that for `COc1ccc(C2=CC(c3cccc(OC)c3)n3nnnc3N2)cc1` (configuration not stated) was 0.0704; that for `O=C(O)c1ccc2c(c1)C(=O)N(c1ccc(/C=C/C(=O)c3ccccc3)cc1)C2=O` was 0.0504 (active).
As for `CCOc1ccc(-n2cnnn2)cc1S(=O)(=O)N1CCC(C)CC1C` (configuration not stated), the normalized thallium flux (F/F0 slope) was 0.0657 (active).
Then `Clc1ccc(-n2nnnc2-c2cnc(-c3ccccn3)nc2-c2cccs2)cc1`, with 0.0713; and `Cc1cc(/C=N/NC(N)=O)c(C)n1C1CCCCC1`, with 0.0777; and `O=C1c2cccc3c([N+](=O)[O-])ccc(c23)C(=O)N1CC1CCCO1` (configuration not stated), with 0.0565 (active).
Then `Cc1ccc(C)c(NC(=O)CSc2nc3c(oc4ccccc43)c(=O)n2-c2ccccc2)c1`, with 0.077; and `O=C(/C=C/c1ccc(Cl)c([N+](=O)[O-])c1)c1ccc(O)cc1`, with 0.0498 (active).
The value for `O=C1C(=O)N(c2ccccc2)c2ccccc21` was 0.0906; that for `CCC(C)(C)n1nnnc1C(c1cccs1)N1CCN(c2nc3ccccc3s2)CC1` (configuration not stated) was 0.0713.
Consider `COc1ccccc1-n1c(C)nc2cc(C(=O)NCc3ccc4c(c3)OCO4)ccc21`, for which the normalized thallium flux (F/F0 slope) is 0.0924.
In the case of `COc1ccc(C(=O)OCC(=O)c2ccc(C)c(S(=O)(=O)N3CCOCC3)c2)cc1OC`, the normalized thallium flux (F/F0 slope) is 0.0776.
The value for `CC(C)(C)CC(C)(C)NCC(O)COCCOc1ccc(Br)cc1` (configuration not stated) was 0.0489 (active).
The value for `CN(C)c1ccc(C=C2C(=O)OC3(CCCC3)OC2=O)cc1` was 0.0453 (active); that for `O=C(CCl)N(Cc1cccc([N+](=O)[O-])c1)c1cccc(Cl)c1` was 0.0469 (active); that for `CC(NC(=O)CC1SC(N)=NC1=O)c1ccccc1` (configuration not stated) was 0.087.
The value for `N=c1c2c(-c3ccccc3)c(-c3ccccc3)n(Cc3ccccc3)c2ncn1CCCO` was 0.0532 (active); that for `CC(C)CN(CC(C)C)CC(O)CN(c1ccccc1)S(=O)(=O)c1ccccc1[N+](=O)[O-]` (configuration not stated) was 0.0763; that for `Cc1cc(NC(=O)/C=C/C(=O)N(c2ccccc2C)C(C(=O)NC2CCCC2)c2ccc(F)cc2)no1` (configuration not stated) was 0.0543 (active).
Take `O=C(/C=C/Sc1ncn[nH]1)c1ccc(Cl)cc1`: the normalized thallium flux (F/F0 slope) was 0.0389 (active).
Then `O=C(CCN1CCc2ccccc2C(O)(c2ccccc2)C1)c1ccc2c(c1)OCCO2` (configuration not stated), with 0.0602 (active); and `C#CCOCCOCCOCCNc1nc(N2CCN(C(=O)[C@H](CCC(=O)O)n3cc(C(N)CO)nn3)CC2)nc(N2CCN(C(=O)[C@H](CCCCN)n3cc(C(N)[C@H](C)CC)nn3)CC2)n1` (some centres not stated), with 0.0789.
As for `Cc1ccccc1CCN(CC(=O)NC1CCCCC1)C(=O)c1csnn1`, the normalized thallium flux (F/F0 slope) is 0.0568 (active).
The value for `COc1ccccc1-n1c(=S)[nH]c2c(sc(=S)n2-c2ccc(C)cc2C)c1=O` was 0.0774; that for `Cc1cccn2c(=O)c3cc(C(=O)N4COCC4(C)C)n(C)c3nc12` was 0.0444 (active); that for `Cc1ccc2c(=O)oc(N(C)C)nc2c1` was 0.0826.
For the compound `N#C/C(=C\c1ccccc1C(F)(F)F)C(=O)Nc1ccccc1F`, the normalized thallium flux (F/F0 slope) was 0.0489 (active).
Take `Cc1ccc(S(=O)(=O)C2(S(=O)(=O)c3ccc(C)cc3)CCCC2)cc1`: the normalized thallium flux (F/F0 slope) is 0.0776.
The value for `CCC(c1nnnn1C1CCCC1)N(Cc1cccs1)Cc1cc2cccc(C)c2[nH]c1=O` (configuration not stated) was 0.0635 (active); that for `Fc1ccc2[nH]c3c(N4CCSCC4)ncnc3c2c1` was 0.0617 (active).
As to `Cc1nnnn1/C(=C\c1ccccc1)C(=O)OCC(=O)N1CC2(C)CC1CC(C)(C)C2` (configuration not stated), the normalized thallium flux (F/F0 slope) was 0.0442 (active).
The value for `CC(NCc1ccccc1OC1CCCC1)c1ccccc1` (configuration not stated) was 0.0563 (active); that for `COC(=O)Cn1cc(/C=C/[N+](=O)[O-])c2ccccc21` was 0.0436 (active); that for `CCOc1ccccc1C1C(C(=O)OC)=CN(C)C=C1C(=O)OC` was 0.0653 (active).
The value for `CC(C)(c1ccccc1)c1ccc(OCCN)cc1` was 0.0605 (active); that for `Cc1nc2ccccc2nc(=O)c1NNc1ccc([N+](=O)[O-])cc1` was 0.0842; that for `CCSc1sc(CC)cc1C=O` was 0.106 (active).
The value for `N#C/C(=C\C1=C(N2CCOCC2)C(=C\c2ccccc2)/CC1)C(=O)Nc1ccccc1F` was 0.0509 (active).
Regarding `C=CCn1cnc2scc(-c3ccccc3)c2c1=O`, the normalized thallium flux (F/F0 slope) is 0.049 (active).
Then `COc1ccc(C(CCNCc2ccccc2F)c2ccc(F)cc2)cc1` (configuration not stated), with 0.0609 (active); and `COc1cc2c(cc1OC)C(/C=C/c1ccco1)=NCC2`, with 0.0485 (active); and `Cc1ccc(N2C(=O)C3CC3C2=O)cc1` (configuration not stated), with 0.0794.
As to `O=[N+]([O-])c1ccc(N=Cc2c(O)ccc3ccccc23)cc1`, the normalized thallium flux (F/F0 slope) is 0.064 (active).
Take `CN(NC(=O)c1ccccc1F)c1nc(C(F)(F)F)nc2ccccc12`: the normalized thallium flux (F/F0 slope) is 0.0894.
Then `O=C(CN1CCCCCC1)NCCN1C(=O)S/C(=C\c2ccccc2Cl)C1=O`, with 0.0525 (active); and `COCCNC(=O)/C(C#N)=C/c1cccc(OCc2ccccc2)c1`, with 0.042 (active); and `O=C(/C=C/c1ccc(Cl)c([N+](=O)[O-])c1)c1cccnc1`, with 0.0474 (active).
Then `CC1=CC2=NC(=O)/C(=C/c3coc4ccccc4c3=O)C(=N)N2O1`, with 0.0388 (active).
